Source: PubChem BioAssay
An excerpt weighted towards active compounds, which were near 9.2% of everything screened.
FLuc counter = qHTS profiling assay for firefly luciferase inhibitor/activator using purifed enzyme and Km concentrations of substrates (counterscreen for miR-21 project). Luciferin 4-monooxygenase (Photinus pyralis), P08659. purified FLuc, Km substrates, luminescence inhibition. Potency, µM (doses to about 57.5 µM), for the others: top-dose activity change, negative = inhibition, hits mostly inhibitors. hit rate 6.9% among 360,000;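 also: plate controls were vehicle for no effect and reference inhibitor for full effect; nearly all actives have a fitted effect of over 55% in size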
Target sequence (P08659 whole entry, looked up): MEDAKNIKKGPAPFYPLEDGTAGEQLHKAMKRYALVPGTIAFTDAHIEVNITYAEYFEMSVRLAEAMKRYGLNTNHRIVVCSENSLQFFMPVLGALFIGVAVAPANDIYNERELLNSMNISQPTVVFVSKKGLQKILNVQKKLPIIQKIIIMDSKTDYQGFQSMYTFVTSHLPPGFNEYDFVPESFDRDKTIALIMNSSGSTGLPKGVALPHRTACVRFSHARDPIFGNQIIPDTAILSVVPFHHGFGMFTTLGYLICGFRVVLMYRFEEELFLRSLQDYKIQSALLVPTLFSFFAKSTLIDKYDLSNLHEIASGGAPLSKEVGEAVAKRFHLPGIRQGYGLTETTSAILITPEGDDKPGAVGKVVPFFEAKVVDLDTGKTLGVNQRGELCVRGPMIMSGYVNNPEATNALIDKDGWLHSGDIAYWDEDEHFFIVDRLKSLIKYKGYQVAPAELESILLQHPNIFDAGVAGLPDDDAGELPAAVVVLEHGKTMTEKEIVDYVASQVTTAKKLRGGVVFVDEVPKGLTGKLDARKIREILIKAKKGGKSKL
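Purified P. pyralis luciferase (10nM final) with 10uM D-luciferin and 10uM ATP (Km levels) in 50mM Tris acetate pH 7.5, 10mM Mg acetate, 0.01% Tween-20, 0.05% BSA; qHTS 6-point titration, ~60 µM downward; luminescence read.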
ELG1 repair inh = qHTS screen for small molecules that inhibit ELG1-dependent DNA repair in human embryonic kidney (HEK293T) cells expressing luciferase-tagged ELG1; HEK293T ELG1-luciferase reporter, luminescence, 16 h; DNA damage induced by 5-fluorouridine; Potency, µM (highest dose often 46.1 µM), without a hit: top-dose activity change, negative = inhibition, most hits filed as inhibitors; hit rate 2.3% among 330,000; AID 504467, 2011; also: % is scaled to controls: 0 for no effect and ±100 for the full control effect; nearly all actives have a fitted effect of over 55% in size
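Overnight (16 hr) co-exposure of 2,000 cells/well to 5-fluorouridine and compound at 37 °C preceded detection. Luciferase was quantified via ONE-Glo luminescence; loss of signal denotes inhibition.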
Rab9 prom act = qHTS Assay for Rab9 Promoter Activators | Huh7 Rab9 promoter-luciferase reporter, luminescence, 24 h | Potency, µM (highest dose often 9.22 µM), for the others: top-dose activation, negative = inhibition, most hits filed as activators | hit rate 2.8% among 320,000 | AID 485297, 2010; also: % of control where 0% means no effect; nearly all actives have a fitted effect of over 60% in size
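Rab9 promoter-driven luciferase in stably transfected Huh7 cells; 1500 cells/well rested 2 h, exposed to compound in DMSO for 24 h at 37 °C, 5% CO2. Luminescence read 10 min after adding luciferase reagent at ambient temperature.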
SMN2 splice up = qHTS Assay for Enhancers of SMN2 Splice Variant Expression; HEK293 SMN2-luciferase splicing reporter, luminescence, 30-36 h; Potency, µM (highest dose often 46.1 µM), inactives show at the highest dose activity change, positive = activation, most hits filed as activators; hit rate 2.8% among 210,000; AID 1458, 2008; also: % of control where 0% means no effect; nearly all actives have a fitted effect of over 55% in size
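HEK293 cells carry an SMN2 minigene-luciferase reporter in which exon 7 inclusion puts luciferase in frame. Cells were seeded at 2000 cells/well, attached for 10-12 hours, then exposed to compounds for 30-36 hours at 37C before ONE-Glo luminescence.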
ELG1 genotoxic = qHTS screen for small molecules that induce genotoxicity in human embryonic kidney (HEK293T) cells expressing luciferase-tagged ELG1. HEK293T ELG1-luciferase reporter, luminescence, 16 h. Potency, µM (titrated, usually from 46 µM), without a hit: at the top dose activity change, positive = activation, hits mostly activators. hit rate 1.3% among 330,000. AID 504466, 2011; also: % of control where 0% means no effect; nearly all actives have a fitted effect of over 60% in size
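HEK293T cells expressing luciferase-tagged ELG1 were exposed to compound or DMSO vehicle for 16 hr at 37 °C and 5% CO2. Luciferase activity was then measured with ONE-Glo after 30 min at room temperature.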
NPC1 prom act = qHTS Assay for NPC1 Promoter Activators | Huh7 NPC1 promoter luciferase reporter, 24 h | Potency, µM (top dose mostly 9.22 µM), for the others: top-dose activation, usual class: activators | hit rate 2.4% among 320,000 | AID 485313, 2010; also: % of control where 0% means no effect; nearly all actives have a fitted effect of over 60% in size
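Readout is luciferase luminescence, reflecting NPC1 promoter activation in stably transfected Huh7 cells after 24 h compound exposure at 37 °C in reduced-serum medium with 10% FBS.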
Active calls of the source: *; ? = inconclusive; / = no result given; [ ] = remark or other dose. Calls follow the shape of the dose curve; as a rule, active = well fitted curve in the direction sought with a large enough effect; inconclusive = small, poorly fitted or top-dose-only effect, or another doubt; inactive = no such curve, though single readings can be large; an effect the other way counts as inactive or inconclusive. Potency is read from the fitted curve at half-maximal effect.

SMILES	FLuc counter	ELG1 repair inh	Rab9 prom act	SMN2 splice up	ELG1 genotoxic	NPC1 prom act
O=c1c(C=NCCCn2ccnc2)c(-c2ccccc2)[nH]n1-c1nc2ccccc2s1	17µM*	-5%	2%	/	?	-4%
Cc1cccc(Nc2nc(N)nc(CCl)n2)c1C	?	9.2µM*	-63%	/	-7%	-54%
CC(C)CC(=O)Nc1nnc(SCC(=O)NCC2CCCO2)s1 (stereo not given)	2%	-13%	4%	/	0%	1%
Cc1nc(NC(=O)CSc2ccc(-c3nc4ccccc4[nH]3)cn2)sc1C	-13%	?	?	17%	?	?
COc1cc(/C=C2\SC(=S)N(NC(=O)c3ccc(O)cc3)C2=O)ccc1O	3µM*	?	3%	/	10%	3%
C(#Cc1c(-c2ccsc2)sc2ccccc12)c1ccsc1	/	?	/	/	2%	/
Cc1ccc(S(=O)(=O)N2CCOCC2)cc1NC(=O)COC(=O)C1COc2ccccc2O1 (stereo not given)	-1%	27%	-6%	0%	0%	1%
NC(=O)C1CCN(C(=O)c2ccc(-c3ccccc3Cl)o2)CC1	9.5µM*	?	2.5µM*	/	?	?
CC(=O)c1ccc(NC(=O)c2ccc(CN3C(=O)CCn4nc(C)cc43)cc2)cc1	-14%	/	/	/	/	/
Cc1c(C)c(C)c(S(=O)(=O)N2CCNCC2)c(C)c1C	-12%	20%	2%	/	3%	-4%
Cc1sc(NC(=O)c2oc3ccccc3c2C)c(C#N)c1C	1%	25%	20%	0%	1%	14%
Cc1cccc(C(=O)OCC(=O)Nc2c(C)n(C)n(-c3ccccc3)c2=O)c1	6%	10%	4%	/	1%	-5%
CC(C)N(Cc1ccccc1)C(=O)Cn1ncc2c([nH]c3ccccc32)c1=O	1%	/	/	/	/	/
O=C(N/N=C/c1cccc(F)c1)c1cc(-c2ccco2)nc2ccccc12	0.54µM*	?	6%	?	8%	1%
CCOc1ccc2nc(N3CCCC(C(=O)NCc4ccc(C)cc4)C3)sc2c1 (stereo not given)	-19%	/	/	16%	/	/
COCCCN=Cc1c(-c2ccccc2)[nH]n(-c2nc3ccccc3s2)c1=O	15µM*	-17%	1%	/	1%	-6%
CC(NC(=O)OCc1ccccc1)C(=O)Oc1cc2oc(=O)cc(-c3ccccc3)c2cc1Cl (stereo not given)	1%	21µM*	6%	-30%	-9%	3%
Cc1ccc(-n2[nH]c3c4c(ccc3c2=O)C(=O)c2ccccc2C4=O)cc1	1%	17%	-8%	-1%	4%	-1%
CCNC(=O)c1ccccc1SCC(=O)Nc1ccc(F)cc1	-14%	?	1%	-2%	0%	2%
COc1ccc(OCC(=O)N/N=C2\CCCc3ccccc32)cc1	19µM*	15%	6%	/	1%	8%
Cc1ccc(C)c(NC(=O)CSc2nc3nccnc3c(=O)n2CCc2c[nH]c3ccccc23)c1	-5%	/	/	/	/	/
NC(=O)c1c(NC(=O)c2ccccc2)sc2c1CCC2	4.8µM*	?	3.2µM*	/	5.8µM*	2µM*
CC1CCc2c(sc(NC(=O)CSc3ncn[nH]3)c2C#N)C1 (stereo not given)	11µM*	-23%	-33%	/	-8%	-43%
O=C(CCCN1C(=O)/C(=C\c2cccs2)SC1=S)NNC(=O)c1ccncc1	2%	1%	5%	14%	-2%	-1%
COc1ccc(NC(=O)CSc2nnc3n2CCCCC3)cc1S(=O)(=O)N1CCOCC1	-2%	7%	-3%	/	0%	-4%
SMILES	FLuc counter	ELG1 repair inh	Rab9 prom act	SMN2 splice up	ELG1 genotoxic	NPC1 prom act
Cc1cccc(NC(=O)c2oc3ccc(S(=O)(=O)N(C)C4CCCCC4)cc3c2C)c1C	-5%	/	/	/	/	/
CC1Cc2cc(S(=O)(=O)NCc3ccc(F)cc3)ccc2N1C(=O)C1CCC1 (stereo not given)	-9%	/	/	/	/	/
Cc1cc(C)n(-c2ccc(C(=O)NCc3ccc4c(c3)OCO4)cc2)n1	12%	-5%	4%	-13%	-2%	2%
COc1cccc(NC(=O)COc2coc(CN3CCc4ccccc4C3)cc2=O)c1	0%	-1%	-3%	/	12%	-3%
CCNS(=O)(=O)c1ccc(NC(=O)Nc2cc(C)ccc2OC)cc1	?	?	-3%	/	1%	-1%
Cn1cccc1C(=O)OCc1csc(-c2ccccc2)n1	0.67µM*	?	1.1µM*	11µM*	?	2.5µM*
COc1cc([N+](=O)[O-])ccc1NC(=O)Nc1ccc2c(c1)OCCO2	6.7µM*	4%	?	8%	3%	5%
CCn1c(NC(=O)c2ccccc2)nc2ccccc21	17µM*	?	?	/	12%	27%
COc1ccc(CCN2C(=S)NC3CC2(C)Oc2ccc([N+](=O)[O-])cc23)cc1OC (stereo not given)	-1%	26µM*	2%	-33%	-9%	-8%
CN(Cc1ccccc1)C(=O)COC(=O)C12CC3CC(CC(Br)(C3)C1)C2	/	-10%	/	/	-4%	/
COc1ccc(S(=O)(=O)CCc2nc3ccccc3s2)cc1	1%	-6%	-11%	0%	-7%	2%
COc1ccc2cc3cc(C(=O)N4CCN(Cc5ccc6c(c5)OCO6)CC4)oc3nc2c1	-1%	23µM*	-2%	-12%	-13%	1%
CC(C)Cn1c([N+](=O)[O-])nc2c1c(=O)[nH]c(=O)n2C	8%	23µM*	-1%	/	-20%	-1%
COc1cc2ncc(S(=O)(=O)c3ccccc3)c(N3CCCC(C)C3)c2cc1OC (stereo not given)	1%	18µM*	3%	/	-9%	-8%
COc1ccc(NC(=S)Nc2ncccc2C)c(OC)c1	9.5µM*	?	?	?	12%	?
COc1ccc(CN2CCNC(=O)C2CC(=O)N2CCCO2)c(OC)c1 (stereo not given)	-1%	21%	-15%	/	-1%	-1%
